# According to the supplement of paper PMC12636033:
# ± gives the standard deviation of the averaged measurements. The full ranking holds about 33,000 sequences; the median of “E-score (rank enrichment, -0.5 to 0.5)” is about -0.0043, and the highest 2% start at about 0.24. The sample holds the highest values, similar sequences and a random draw of the others, so the mix is not that of the screen.
# System: 2Sp-muMax20 (muMax20 with two 2,6-bis(methyl)pyridine Cys staples)
# Assay: PBM 8-mer E-score (E-score (rank enrichment, -0.5 to 0.5)); higher = stronger preferential binding
# Protocol: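 Protein binding microarray (universal PBM chip covering all 10-mers in fixed probe flanks) with chemically synthesized human Max(13-93) bHLH-LZ analogs (not full-length Max) bearing noncanonical residues (hArg, Tha, Aib, Nle at 65) and aromatic Cys staples. Read-out per 8-mer (and its reverse complement): E-score (rank-based enrichment, -0.5 to 0.5) and Z-score of median probe intensity.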
row,Sequence,PBM 8-mer E-score
1,AGGGGTTA,0.124 ± 0.052
2,GCACATGA,0.151 ± 0.036
3,GTTTAGGA,-0.13 ± 0.036
4,CTCGCTTC,-0.0128 ± 0.0032
5,AATAACAT,0.221 ± 0.13
6,CACTAGTA,0.107 ± 0.1
7,AAAATTCC,0.0483 ± 0.056
8,GAGGGTTA,0.064 ± 0.0085
9,CAAGGAGA,-0.133 ± 0.073
10,CTCTTAGA,-0.116 ± 0.051
11,ATCCTGTG,-0.0686 ± 0.032
12,ATATATGC,0.251 ± 0.052
13,AGCATTAG,0.0579 ± 0.1
14,AACATGTA,0.2242 ± 0.0011
15,CTCAAAGA,-0.106 ± 0.0065
16,ATTAACAA,0.161 ± 0.042
17,GCCCACAC,0.076 ± 0.018
18,ACATACAC,0.0759 ± 0.032
19,TGTTCCAA,-0.0197 ± 0.029
20,AATAGTAG,0.0793 ± 0.083
21,GGCGGGGA,0.327 ± 0.0043
22,CTCGCGAC,0.0452 ± 0.004
23,CACGTGTA,0.389 ± 0.023
24,GAACATAA,0.0635 ± 0.079
25,TATTATCA,0.122 ± 0.025

row,Sequence,PBM 8-mer E-score
1,ATCGGGAA,-0.0836 ± 0.067
2,ACCATGCT,0.211 ± 0.0076
3,CTCCATAA,0.0393 ± 0.028
4,AGCACCGA,-0.129 ± 0.026
5,CTCAACTC,0.0172 ± 0.017
6,AATAAAAG,0.25 ± 0.074
7,GATATTAA,0.118 ± 0.0066
8,AAGCTGTA,0.168 ± 0.027
9,AGAGCTAA,-0.0564 ± 0.081
10,CACGTGCA,0.419 ± 0.027
11,ATAATTAT,0.274 ± 0.062
12,CTTATAAG,0.0331 ± 0.11
13,ATTTTGTG,0.0633 ± 0.081
14,ATACTACA,0.258 ± 0.033
15,ATCGAAGG,-0.0475 ± 0.11
16,CTGATGTA,-0.072 ± 0.074
17,CTAGCTGA,-0.0742 ± 0.045
18,CACATATC,0.223 ± 0.019
19,TAACATTA,0.114 ± 0.082
20,CACCGATA,-0.0537 ± 0.018
21,AGTTTCAA,-0.0457 ± 0.0064
22,ACACAAAG,0.206 ± 0.045
23,AGGGACCT,-0.13 ± 0.0014
24,CGCGGGAA,0.0597 ± 0.013
25,ACTGAATG,-0.0577 ± 0.048

row,Sequence,PBM 8-mer E-score
1,TCGCCCAA,0.0937 ± 0.081
2,AACTTGTA,0.0176 ± 0.02
3,ATCTGACA,-0.0699 ± 0.061
4,GATCCGAC,-0.198 ± 0.026
5,CAGTGCGG,-0.189 ± 0.025
6,CTTCTACA,-0.0255 ± 0.032
7,CGTATCTA,0.000215 ± 0.053
8,ATATCTTA,0.19 ± 0.0044
9,ACCACGTA,-0.0775 ± 0.034
10,CCAATGGG,-0.162 ± 0.09
11,ATAAAAAA,0.202 ± 0.038
12,ATAAGTTA,0.236 ± 0.025
13,ACGCGAAC,0.0549 ± 0.069
14,AATGTTGA,-0.0129 ± 0.047
15,AATACATA,0.139 ± 0.0041
16,AAAATCAC,0.28 ± 0.0095
17,CCCGCCCA,0.396 ± 0.012
18,ATCGTAAT,0.238 ± 0.0064
19,AGTTAACA,0.145 ± 0.13
20,CGCAACCA,0.0737 ± 0.021
21,ATCGAAGC,-0.0587 ± 0.14
22,CTAATATC,0.173 ± 0.038
23,ACCCCAGT,0.303 ± 0.048
24,ACTCTAGC,-0.0888 ± 0.0064
25,AGACAGGG,-0.0986 ± 0.041

row,Sequence,PBM 8-mer E-score
1,AATAAATA,0.0526 ± 0.066
2,ATAATCAC,0.0279 ± 0.026
3,AGGAGAGA,-0.134 ± 0.081
4,CCCCGCCC,0.295 ± 0.048
5,AGTCGCAA,0.119 ± 0.018
6,CGTGTGTA,0.239 ± 0.011
7,AGACCGAG,-0.0567 ± 0.059
8,TAGCGCTA,-0.00743 ± 0.0017
9,AGGGTATA,0.24 ± 0.0057
10,CATATACG,0.0657 ± 0.013
11,AATAGGTA,0.198 ± 0.0069
12,CCCCGAAG,-0.126 ± 0.04
13,ACATAATC,0.109 ± 0.04
14,AGATAGCA,0.137 ± 0.011
15,ACCTCTGC,-0.0962 ± 0.11
16,CTCCCCAA,0.309 ± 0.0081
17,TGATATAA,0.232 ± 0.064
18,GCCAAACC,-0.0278 ± 0.14
19,CTATGTGA,0.148 ± 0.044
20,CGCCAGCA,-0.199 ± 0.1
21,GACGCGGC,-0.08 ± 0.03
22,GCTTATTA,0.172 ± 0.037
23,ACGATGAT,0.0729 ± 0.0089
24,GATCGATA,0.0711 ± 0.063
25,CACATAAC,0.0249 ± 0.13

row,Sequence,PBM 8-mer E-score
1,ATATGGGG,0.239 ± 0.024
2,CTGGCAAG,-0.0269 ± 0.07
3,CCTTTAAC,-0.0714 ± 0.012
4,ATGGCTGG,-0.00368 ± 0.018
5,CATATATC,0.232 ± 0.0054
6,ATGTAATA,0.278 ± 0.0077
7,CCGTGGTA,-0.156 ± 0.15
8,GTATTTTA,0.0916 ± 0.055
9,CTGTATTA,0.141 ± 0.0065
10,ATTCTACA,0.253 ± 0.021
11,ATGCTTGG,0.102 ± 0.0062
12,AAGATCTT,0.322 ± 0.058
13,AGGGCTCG,-0.212 ± 0.027
14,ACCCACGT,0.284 ± 0.0034
15,CGGGCCCG,-0.0343 ± 0.1
16,AGCATACG,0.02 ± 0.039
17,CGGCCAGC,-0.103 ± 0.0057
18,ACATTTTA,0.232 ± 0.019
19,CCACAGCA,0.0663 ± 0.031
20,GCGAGGTA,-0.144 ± 0.19
21,TGCCCAAA,-0.0856 ± 0.086
22,GAATAGAC,0.104 ± 0.096
23,CTATCCCC,0.0647 ± 0.044
24,ATGATAGC,0.278 ± 0.023
25,GAGTTATA,0.104 ± 0.048

row,Sequence,PBM 8-mer E-score
1,AGATATGG,0.168 ± 0.027
2,GGCGCACC,-0.281 ± 0.032
3,TGTATGAA,0.0767 ± 0.054
4,CACGCGGC,0.299 ± 0.034
5,ACGTGGCC,-0.048 ± 0.005
6,ACACGTGG,0.3868 ± 0.00064
7,GCCCGGGA,-0.254 ± 0.03
8,AGTGCAAA,-0.0314 ± 0.044
9,CCAAGAGC,-0.0397 ± 0.036
10,ACCTTGAC,0.00626 ± 0.011
11,TAGACATA,0.0769 ± 0.014
12,AATCCCAC,0.00653 ± 0.032
13,CCATAGCA,0.135 ± 0.0028
14,CCACATGA,0.241 ± 0.053
15,AAGCTTAT,0.25 ± 0.032
16,CCTGTATA,0.0769 ± 0.072
17,GTACATAA,0.171 ± 0.011
18,AGGAGGGC,-0.104 ± 0.14
19,CCCACCCG,0.29 ± 0.03
20,CGCACGCG,0.178 ± 0.032
21,CCATTTCG,-0.131 ± 0.16
22,CTAGAGTC,-0.122 ± 0.025
23,GGCTTGTA,0.22 ± 0.043
24,GTAATATA,0.255 ± 0.07
25,TATCAGGA,0.0871 ± 0.048

row,Sequence,PBM 8-mer E-score
1,CACGTGAC,0.406 ± 0.011
2,ATAACAAT,0.244 ± 0.022
3,AACTTCAA,0.0284 ± 0.018
4,TAAATAGA,0.000425 ± 0.01
5,GTACAGTA,0.137 ± 0.034
6,ACCCCAGA,0.102 ± 0.066
7,ATTAATAA,0.224 ± 0.12
8,AACTATTG,0.24 ± 0.051
9,AATATAGC,0.168 ± 0.047
10,CCTATATC,-0.0131 ± 0.064
11,GATTTTCC,-0.0716 ± 0.0054
12,ATCACATG,0.305 ± 0.021
13,TAGACCCA,0.282 ± 0.061
14,AAGTCGAC,0.0839 ± 0.081
15,ATCTTAAT,0.165 ± 0.044
16,GCCGCAGA,-0.0428 ± 0.041
17,CTTAACAC,0.164 ± 0.016
18,ACTATAAT,0.1911 ± 0.00057
19,AAACAATG,0.121 ± 0.021
20,AGGATTTG,-0.0789 ± 0.0065
21,CGGTTACG,-0.19 ± 0.072
22,GAAATAAC,-0.1 ± 0.05
